Experimental data: PubChem BioAssay AID1423 (NMMLSC, 2008)
In all, about 220,000 compounds went through this assay and about 750 (0.34%) were called active. The list comes from a sample in which actives are over-represented; it also holds similar structures and randomly drawn compounds. Unmarked numbers belong to inactive results. Rule as the data show it: active = response below about 60% or above about 140%; inactive = in between.

Each compound was assayed against Guanine nucleotide-binding protein G(o) subunit alpha (Homo sapiens) (UniProt P09471) (assay: compounds changing RGS8 association with Galphao – biochemical, multiplexed bead flow cytometry, primary screen (AID 1423;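 also: Galphao activated as the GDP aluminium fluoride complex binding bead-coupled RGS8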)). Settings: at 10 µM, actives lie on both sides.
Guanine nucleotide-binding protein G(o) subunit alpha (Homo sapiens), sequence (P09471 whole entry, looked up): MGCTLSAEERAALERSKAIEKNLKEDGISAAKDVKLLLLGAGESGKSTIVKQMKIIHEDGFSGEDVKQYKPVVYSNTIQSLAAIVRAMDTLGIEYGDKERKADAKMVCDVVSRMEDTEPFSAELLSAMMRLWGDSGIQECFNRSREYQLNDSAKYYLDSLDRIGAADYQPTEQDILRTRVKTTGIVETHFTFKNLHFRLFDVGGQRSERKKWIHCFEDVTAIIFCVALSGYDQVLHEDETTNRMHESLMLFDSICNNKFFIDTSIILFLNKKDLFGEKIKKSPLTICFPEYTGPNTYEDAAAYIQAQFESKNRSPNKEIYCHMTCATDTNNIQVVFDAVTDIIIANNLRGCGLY
`Cn1cc(CCC(=O)N2CCCC(C(=O)c3ccc(C(C)(C)C)cc3)C2)cn1` (stereo not given) showed a response (percent of control binding) of 98.1%. In the case of `COc1ccc(CNC(=O)C2CCC(CNc3c(N4CCOCC4)c(=O)c3=O)CC2)cc1` (stereo not given), the response (percent of control binding) is reported as 103%. For `COc1ccc(C2C(C#N)=C(N)N(c3ncn[nH]3)C3=C2C(=O)CCC3)cc1` (stereo not given), the response (percent of control binding) was 100%. For `CC(C)Cc1nc(Nc2ccc(S(=O)(=O)N3CCCC3)cc2)c2nnn(Cc3ccccc3)c2n1`, the response (percent of control binding) was 141% [activator] (active). `C=CCNC(=O)COC(=O)c1ccccc1C(=O)N(C)C1CCCCC1` was tested, and the response (percent of control binding) was 103%. Compound `O=C(CN1CCOCC1)Nc1ccc(NC(=O)CN2CCOCC2)c(Cl)c1` has a response (percent of control binding) of 100%. `COc1ccc(NC(=S)NCC2CCN(c3ccc(OC)cc3)C2)cc1` (stereo not given) gave a response (percent of control binding) of 97.5%. With `CONC(=O)c1cc(OCC(F)(F)F)ccc1OCC(F)(F)F` the response (percent of control binding) was 103%. In the case of `Oc1ccc(N=Nc2nccs2)c(O)c1`, the response (percent of control binding) is reported as 6.26% (active). `Clc1ccc2nc(-c3ccccc3)nc(C(Cl)Cl)c2c1` showed a response (percent of control binding) of 94.2%. Compound `CC(C)(C)NC(=O)NC(=O)COC(=O)Cc1c(F)cccc1Cl` has a response (percent of control binding) of 99.5%. With `Cc1ccc(C(=O)N/C(=C/c2cccs2)C(=O)NCC2CCCO2)cc1` (stereo not given) the response (percent of control binding) was 103%. With `CCOC(=O)CNc1nc2ccccc2n2c(C)nnc12` the response (percent of control binding) was 99.9%. `Cc1c(NC(=O)C(=O)N/N=C/c2cccs2)c(=O)n(-c2ccccc2)n1C` showed a response (percent of control binding) of 103%. With `O=C(CSc1nc2ccc(Nc3nc(N4CCOCC4)nc(N4CCOCC4)n3)cc2s1)NCc1ccco1` the response (percent of control binding) was 98.3%. `CC(C)(O)C#Cc1ccc(C(=O)N2CCC(C(N)=O)(N3CCCCC3)CC2)cc1` was tested, and the response (percent of control binding) was 100%. With `COc1ccccc1-n1c(-c2cc(-c3ccco3)[nH]n2)n[nH]c1=S` the response (percent of control binding) was 6.3% (active). In the case of `CC(=O)Nc1ccc(N2C(=O)CCC2=O)cc1C`, the response (percent of control binding) is reported as 100%. `CCc1cc(C(=O)c2ccc(OC)cc2)c(NC(=O)CN2CCN(C)CC2)s1` showed a response (percent of control binding) of 107%. Compound `O=C(c1ccccc1)C(Cn1cncn1)C(Sc1ccccc1)c1ccccc1` (stereo not given) has a response (percent of control binding) of 92.9%. For `N#Cc1nc(COc2ccc(-c3ccccc3)cc2)oc1NCc1cccnc1`, the response (percent of control binding) was 167% [activator] (active). With `NS(=O)(=O)c1ccc(CCNC(=O)c2ccc(Cl)cc2[N+](=O)[O-])cc1` the response (percent of control binding) was 102%. With `O=C(CCSc1ccccc1)N1CCN(c2ccccc2F)CC1` the response (percent of control binding) was 99.9%. In the case of `NC(=O)CSc1c[nH]c2ccccc12`, the response (percent of control binding) is reported as 27.5% (active). With `Cc1cc(NC(=O)COc2ccc(Cl)cc2Cl)n(CCC#N)n1` the response (percent of control binding) was 99.5%. For `CCc1nn(-c2cc(Oc3cccc4ccccc34)nc(-c3ccccc3)n2)c(N)c1C#N`, the response (percent of control binding) was 105%. For `C=CCn1c(Cn2nnc3ccccc32)nnc1SCC(=O)N/N=C/c1cc(Br)cc(OC)c1O`, the response (percent of control binding) was 5.17% (active). `OC(c1ccccc1)c1nccn1Cc1ccccc1` (stereo not given) gave a response (percent of control binding) of 97.5%. For `O=C(NC1CCCCC1)C1CCCN(S(=O)(=O)c2ccc(Br)s2)C1` (stereo not given), the response (percent of control binding) was 96.9%. `Cc1c(C(=O)Nc2cccc(-c3nnc4n3CCCCC4)c2)oc2ccccc12` gave a response (percent of control binding) of 101%. For `CC(=O)Nc1nc(N(C)C)nc(N(C)C)n1`, the response (percent of control binding) was 25.1% (active). With `Oc1ccc2ccccc2c1N=Nc1nccs1` the response (percent of control binding) was 99.8%. `O=C1CCC/C(=N\NC(=O)NC2CCCCC2)C1` gave a response (percent of control binding) of 100%. `CCCc1ccc(C(=O)[C@@H]2[C@@H](C(C)=O)N3c4ccc(F)cc4C=C[C@@H]3[C@@]23C(=O)Nc2ccccc23)cc1` showed a response (percent of control binding) of 94.4%. With `C[C@H](NC(=O)c1ccccc1Cl)C(=O)OCCOc1cccc(Cl)c1` the response (percent of control binding) was 105%. `Cc1ccc(NC(=O)NCC(c2cccnc2)N2CCOCC2)cc1` (stereo not given) gave a response (percent of control binding) of 103%. With `Cc1ccc(N2C(=O)C3C(c4ccccc4)(C2=O)C3(c2ccccc2)c2ccccc2)cc1` (stereo not given) the response (percent of control binding) was 23.3% (active). `COc1ccc(N=C(C)c2sc3ccccc3c2O)cc1` showed a response (percent of control binding) of 97.2%. Work on `Cc1onc(-c2ccc(Cl)cc2)c1-c1ccnn1S(=O)(=O)c1ccc(Cl)cc1` yielded a response (percent of control binding) of 98.9%. `CCc1nnc(NC(=O)CCCSc2nc3ccccc3[nH]2)s1` gave a response (percent of control binding) of 101%. For `Cc1ccc2c(N)c(C(=O)c3ccccc3)sc2n1`, the response (percent of control binding) was 104%. Compound `COc1cc(OC)cc(C(=O)NCCSCc2ccco2)c1` has a response (percent of control binding) of 97.9%. For `CC1=CC2=NC(=O)/C(=C/c3coc4ccccc4c3=O)C(=N)N2O1`, the response (percent of control binding) was 108%. In the case of `N/C(=N\S(=O)(=O)c1ccc(Cl)cc1)N1CCOCC1`, the response (percent of control binding) is reported as 98.4%. Work on `CCC(=O)Nc1nc(OC)cc(OC)n1` yielded a response (percent of control binding) of 100%. `O=C(CN1CCOCC1)Nc1c(Cl)cc(Cl)cc1Cl` showed a response (percent of control binding) of 96%. `Cn1nc(-c2ccccc2)c(CO)c1Sc1ccccc1` was tested, and the response (percent of control binding) was 95.1%. `CCN(CC(=O)NCc1cccs1)C(=O)c1ccccc1F` showed a response (percent of control binding) of 99.2%. Compound `COc1ccc(CC(=O)N[C@@H](CCSC)c2nc3ccccc3[nH]2)cc1` has a response (percent of control binding) of 106%. `Cc1cc(=O)[nH]c(SCC(=O)Nc2ccc(Br)cc2)n1` showed a response (percent of control binding) of 93.2%.
